# Results taken from PubChem BioAssay.
# Active and inactive are the calls of the source.
# Assays:
# Albumin (Bos taurus) = Albumin (Bos taurus) (UniProt P02769); assay: compounds binding labelled BSA control protein – biochemical, small-molecule microarray, Alexa647 label, 635/667 nm fluorescence, artefact control for SMM control protein annotation, profiling panel (AID 1118); details: BSA-A647 binding, fluorescence 635 nm, higher = more signal;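 note: score merges 667 nm emission intensity and signal-to-noise per printed compound spot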
# Chain of Albumin (Bos taurus) (P02769 whole entry, looked up): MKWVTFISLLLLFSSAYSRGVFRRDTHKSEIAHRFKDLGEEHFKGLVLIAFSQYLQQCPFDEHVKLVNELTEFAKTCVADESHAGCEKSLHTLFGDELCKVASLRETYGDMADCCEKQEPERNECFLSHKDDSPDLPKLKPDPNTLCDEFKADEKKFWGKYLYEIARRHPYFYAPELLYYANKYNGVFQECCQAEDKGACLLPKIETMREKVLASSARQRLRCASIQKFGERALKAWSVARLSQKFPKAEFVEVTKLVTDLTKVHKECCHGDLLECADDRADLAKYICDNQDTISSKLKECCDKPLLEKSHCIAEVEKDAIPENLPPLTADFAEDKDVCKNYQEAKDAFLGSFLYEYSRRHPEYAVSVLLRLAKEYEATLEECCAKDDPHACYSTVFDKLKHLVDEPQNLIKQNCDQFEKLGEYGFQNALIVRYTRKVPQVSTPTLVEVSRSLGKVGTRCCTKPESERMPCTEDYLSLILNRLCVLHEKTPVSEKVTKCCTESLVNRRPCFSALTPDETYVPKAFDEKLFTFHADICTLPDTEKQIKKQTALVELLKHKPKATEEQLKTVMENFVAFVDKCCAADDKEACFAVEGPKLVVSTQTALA
# [1] = probe aXIP binding to arrayed compounds – biochemical, NeuroSMM set, 635/667 nm fluorescence, primary screen (AID 1119); details: small-molecule microarray, higher = more signal, called active from +8 up or from −8 down;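 note: probe is the protein aXip251-270 applied at 1 µg/mL to compound-printed slides; binding of probe to printed compounds measured as 667 nm fluorescence plus signal to noise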
# [2] = probe aNOTCH3 binding on compound microarray – biochemical, small-molecule microarray, 635/667 nm fluorescence, primary screen (AID 1120); details: higher = more signal;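 note: probe is a biotin-tagged antibody raised against NOTCH3 rather than NOTCH3 protein; score merges spot fluorescence near 667 nm with spot signal to noise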
# [3] = probe aNOTCH2 binding on compound microarray – biochemical, small-molecule microarray, 635/667 nm fluorescence, primary screen (AID 1121); details: higher = more signal;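 note: score merges feature fluorescence read at 667 nm with its signal to noise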
# [4] = target: Carbonic anhydrase 2 (Homo sapiens) (UniProt P00918); assay: compounds binding carbonic anhydrase 2 – biochemical, small-molecule microarray, Alexa647-labelled CAII, profiling panel (AID 1122); details: CAII-A647 binding fluorescence, higher = more signal
# [5] = COS7 lysate on small-molecule microarray, probe aHis, 635 nm (AID 1123); details: COS7 cell lysate, fluorescence, higher = more signal;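 note: z-score combines 667nm fluorescence intensity with signal-to-noise per printed compound spot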
# [6] = probe aLAP1 signal on lysate-treated microarray – cell lysate, small-molecule microarray, COS7 lysate, primary screen (AID 1124); details: probe aLAP1, fluorescence, higher = more signal;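 note: lysate comes from COS7 cells expressing LAP1 and is applied at 0.3 µg/mL; score merges spot fluorescence near 667 nm with signal-to-noise over triplicate slides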
# Sam68 (KHDRBS1) = assay: compounds binding KHDRBS1 protein – biochemical, small-molecule microarray, 635 nm fluorescence, primary screen (AID 1125); details: higher = more signal;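 note: score merges 667 nm channel intensity with signal to noise over triplicate slides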
# [7] = system: Chordin-like protein 2 (CHRDL2); assay: compounds binding chordin-like 2 – biochemical, small-molecule microarray, 635 nm fluorescence, primary screen (AID 1126); details: fluorescence 635 nm, higher = more signal;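 note: printed compound slides probed with Chrdl2 protein at 4 µg/mL for 1 h at 4 C; score merges 667 nm emission intensity with signal to noise over three replicate slides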
# [8] = target: Concanavalin-A (Canavalia ensiformis) (UniProt P02866); assay: compounds binding concanavalin A lectin – biochemical, small-molecule microarray, Alexa647 label, 635 nm, artefact control for SMM control protein annotation, primary screen (AID 1127); details: ConA-A647 binding fluorescence, higher = more signal;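 note: z combines 667 nm emission intensity with signal-to-noise across three replicate slides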
# Chain of Concanavalin-A (Canavalia ensiformis) (P02866 whole entry, looked up): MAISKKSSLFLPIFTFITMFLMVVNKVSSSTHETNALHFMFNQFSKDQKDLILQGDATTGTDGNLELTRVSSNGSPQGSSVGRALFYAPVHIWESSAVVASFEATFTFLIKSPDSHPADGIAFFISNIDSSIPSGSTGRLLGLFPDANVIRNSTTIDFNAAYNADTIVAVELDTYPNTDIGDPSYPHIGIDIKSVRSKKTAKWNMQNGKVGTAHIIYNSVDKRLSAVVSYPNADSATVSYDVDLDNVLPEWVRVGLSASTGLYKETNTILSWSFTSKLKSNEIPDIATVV
# [9] = compounds binding Alexa647 anti-His antibody – biochemical, small-molecule microarray, 635 nm fluorescence, artefact control for SMM control protein annotation, primary screen (AID 1128); details: higher = more signal;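 note: score merges feature fluorescence with signal-to-noise for each printed compound spot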
# [10] = system: Human papillomavirus type 1a E7 protein (residues 1-88); assay: HPV1a E7 small-molecule binders, primary screen, biochemical, small-molecule microarray, residues 1-88, 635 nm (AID 1129); details: small-molecule microarray binding, fluorescence 635 nm; higher = more signal
# [11] = target: Focal adhesion kinase 1 (Homo sapiens) (UniProt Q05397); assay: PTK2 protein binding on printed compound slides – biochemical, small-molecule microarray, 635/667 nm fluorescence, BSA, DTT, primary screen (AID 1130); details: 635 nm fluorescence, higher = more signal;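 note: composite of spot emission at 667 nm and signal to noise over triplicate slides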
# Chain of Focal adhesion kinase 1 (Homo sapiens) (Q05397 whole entry, looked up): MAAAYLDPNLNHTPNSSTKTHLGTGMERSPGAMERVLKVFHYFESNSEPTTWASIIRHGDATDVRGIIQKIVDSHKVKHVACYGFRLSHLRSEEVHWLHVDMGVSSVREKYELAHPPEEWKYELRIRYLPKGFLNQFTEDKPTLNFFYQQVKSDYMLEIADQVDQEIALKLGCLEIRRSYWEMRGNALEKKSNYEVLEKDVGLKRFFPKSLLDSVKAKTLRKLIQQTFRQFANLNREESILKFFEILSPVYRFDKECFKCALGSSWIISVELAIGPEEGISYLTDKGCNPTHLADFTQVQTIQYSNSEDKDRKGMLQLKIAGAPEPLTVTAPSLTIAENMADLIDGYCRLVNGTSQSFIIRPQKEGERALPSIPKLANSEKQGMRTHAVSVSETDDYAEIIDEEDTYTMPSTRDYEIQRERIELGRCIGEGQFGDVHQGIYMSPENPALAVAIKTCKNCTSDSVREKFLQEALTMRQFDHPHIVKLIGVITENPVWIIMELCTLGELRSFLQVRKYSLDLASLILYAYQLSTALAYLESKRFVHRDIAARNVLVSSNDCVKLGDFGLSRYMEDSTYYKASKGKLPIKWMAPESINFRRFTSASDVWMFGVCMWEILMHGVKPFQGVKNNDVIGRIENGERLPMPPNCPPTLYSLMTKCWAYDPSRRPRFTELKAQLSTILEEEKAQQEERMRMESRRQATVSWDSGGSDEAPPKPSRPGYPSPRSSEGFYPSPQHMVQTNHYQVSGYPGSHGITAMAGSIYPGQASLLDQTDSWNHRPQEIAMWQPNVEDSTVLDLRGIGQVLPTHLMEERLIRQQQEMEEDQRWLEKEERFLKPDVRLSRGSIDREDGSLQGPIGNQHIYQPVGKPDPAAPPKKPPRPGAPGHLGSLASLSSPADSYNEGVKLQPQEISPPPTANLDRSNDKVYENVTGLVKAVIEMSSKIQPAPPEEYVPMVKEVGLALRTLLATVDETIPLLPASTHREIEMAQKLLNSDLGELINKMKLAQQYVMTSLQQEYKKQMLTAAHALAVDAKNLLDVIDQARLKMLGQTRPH
# [12] = system: Fibrinogen (Alexa647-labelled); assay: Alexa647-fibrinogen binding to printed small molecules – biochemical, small-molecule microarray, 635/667 nm fluorescence, artefact control for SMM control-protein annotation, profiling panel (AID 1131); details: fibrinogen-A647 binding fluorescence, higher = more signal;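 note: z-score merges 667 nm fluorescence with per-spot signal-to-noise over triplicate slides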
# [13] = target: Follistatin (Homo sapiens) (UniProt P19883); assay: FST protein binding to printed compounds – biochemical, small-molecule microarray, 635/667 nm fluorescence, primary screen (AID 1132); details: 635 nm fluorescence, higher = more signal
# Chain of Follistatin (Homo sapiens) (P19883 whole entry, looked up): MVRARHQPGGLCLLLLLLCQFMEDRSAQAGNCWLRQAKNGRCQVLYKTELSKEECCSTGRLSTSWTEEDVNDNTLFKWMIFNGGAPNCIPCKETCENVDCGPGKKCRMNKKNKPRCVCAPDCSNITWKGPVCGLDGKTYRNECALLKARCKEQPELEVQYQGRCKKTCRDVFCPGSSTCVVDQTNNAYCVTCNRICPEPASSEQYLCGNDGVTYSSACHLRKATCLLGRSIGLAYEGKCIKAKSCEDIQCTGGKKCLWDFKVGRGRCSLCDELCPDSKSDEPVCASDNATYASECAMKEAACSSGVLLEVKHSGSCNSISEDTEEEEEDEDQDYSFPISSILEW
# [14] = target: Fibroblast growth factor 2 (Homo sapiens) (UniProt P09038); assay: basic fibroblast growth factor binding to printed compounds – biochemical, small-molecule microarray, 635/667 nm fluorescence, primary screen (AID 1133); details: FGF2, fluorescence 635/667, higher = more signal
# Chain of Fibroblast growth factor 2 (Homo sapiens) (P09038 whole entry, looked up): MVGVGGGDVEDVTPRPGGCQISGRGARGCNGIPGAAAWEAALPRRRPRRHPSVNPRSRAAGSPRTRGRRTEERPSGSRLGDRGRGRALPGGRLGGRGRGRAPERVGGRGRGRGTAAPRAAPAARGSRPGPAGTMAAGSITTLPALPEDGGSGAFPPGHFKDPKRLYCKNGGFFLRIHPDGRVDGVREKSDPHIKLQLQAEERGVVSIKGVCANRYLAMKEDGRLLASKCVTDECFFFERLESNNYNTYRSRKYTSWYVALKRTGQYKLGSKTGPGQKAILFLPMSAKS
# [15] = JC-1 mitochondrial potential readout, lung cancer cells – cell-based, A549, JC-1 fluorescence, basal, 24 h, 100 nL, profiling panel (AID 1138); details: higher = more signal;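 note: A549 lung adenocarcinoma cells under basal conditions with no added stimulus; test concentration not given here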
# Lefty1 = Lefty1 protein binding to printed compounds – biochemical, small-molecule microarray, 635/667 nm fluorescence, primary screen (AID 1139); details: fluorescence 635/667, higher = more signal
# [16] = system: wheat germ agglutinin (Triticum aestivum), Alexa647-labelled; assay: Alexa647-WGA lectin binding to printed small molecules – biochemical, small-molecule microarray, 635/667 nm fluorescence, artefact control for SMM control-protein annotation, profiling panel (AID 1140); details: WGA-A647 binding, 635 nm fluorescence, higher = more signal;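 note: score merges 667 nm feature emission with signal to noise over triplicate slides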
# [17] = target: Luciferin 4-monooxygenase (Photinus pyralis) (UniProt P08659); assay: inhibition of purified Photinus pyralis luciferase – biochemical, luminescence, purified enzyme, 2006 set, primary screen (AID 1141); details: purified firefly luciferase, SteadyGlo luminescence, 30 min; higher = more signal, called active from +8 up or from −8 down;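 note: cell-free assay with purified firefly luciferase at 100 ng per well in PBS; test concentration not given here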
# Chain of Luciferin 4-monooxygenase (Photinus pyralis) (P08659 whole entry, looked up): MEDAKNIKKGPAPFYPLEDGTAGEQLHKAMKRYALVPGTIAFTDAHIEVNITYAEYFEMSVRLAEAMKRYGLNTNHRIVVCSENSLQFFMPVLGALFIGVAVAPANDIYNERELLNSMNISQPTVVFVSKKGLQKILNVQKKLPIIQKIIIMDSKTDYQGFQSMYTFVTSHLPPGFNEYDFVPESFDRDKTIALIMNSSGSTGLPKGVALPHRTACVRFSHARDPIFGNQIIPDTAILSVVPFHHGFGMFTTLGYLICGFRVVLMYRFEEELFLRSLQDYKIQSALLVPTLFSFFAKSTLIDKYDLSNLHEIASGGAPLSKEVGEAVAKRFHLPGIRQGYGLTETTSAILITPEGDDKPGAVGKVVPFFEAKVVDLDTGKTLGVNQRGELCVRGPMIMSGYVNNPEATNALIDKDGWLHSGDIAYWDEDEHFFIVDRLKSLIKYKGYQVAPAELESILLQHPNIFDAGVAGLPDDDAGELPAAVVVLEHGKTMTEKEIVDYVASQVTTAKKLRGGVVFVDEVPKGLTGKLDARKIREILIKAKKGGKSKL
SMILES,composite z-score (Albumin (Bos taurus)),composite Z-score [1],composite z-score [2],composite z-score [3],composite z-score [4],composite z-score [5],composite z-score [6],composite z-score (Sam68 (KHDRBS1)),composite z-score [7],composite z-score [8],composite z-score [9],composite z-score [10],composite z-score [11],composite z-score [12],composite z-score [13],composite z-score [14],z-score [15],composite z-score (Lefty1),composite z-score [16],z-score [17]
COc1ccc([Si](C)(C)[C@H]2[C@H](CC(=O)N3Cc4ccccc4C[C@H]3CO)O[C@@]3(C(=O)N(c4ccccc4)c4ccccc43)[C@@H]2C)cc1,0.622,0.319 (inactive),0.204,-0.126,0.306,0.994,0.374,1.29,1.22,1.09,1.27,1.19,0.0758,0.96,1.37,1.64,1.78,1.48,0.771,0.16 (inactive)
CC(C)c1nc2cc(Br)ccc2c(=O)o1,0.915,0.19 (inactive),0.0493,-0.0424,0.738,0.92,0.0912,0.711,-0.552,1.09,0.405,0.854,0.224,0.871,0.296,-0.357,0.48,-0.0283,0.834,0.672 (inactive)
CCOC(=O)C1=CCC(c2cc3ccccc3[nH]2)N(CCN2CC(C(=O)OCC)=CCC2c2cc3ccccc3[nH]2)C1 (stereo not given),0.656,0.0551 (inactive),0.15,-0.108,0.521,4.05,0.674,1.29,0.106,1.14,1.65,1.22,0.142,0.974,0.748,0.0905,-1.43,0.24,1,1.77 (inactive)
CC(C)=CCCC(C)=CC(O)C1C=CC2C(=O)NC(=O)C2N1Nc1ccc(Cl)cc1Cl (stereo not given),0.909,-0.0883 (inactive),0.0952,-0.0464,0.596,1.49,1.36,0.623,0.307,0.623,0.0944,1.19,1.15,0.44,1.29,-0.935,-0.974,0.0724,0.863,-0.889 (inactive)
CC(C)OC(=O)CC(=O)CC(O)c1cccc([N+](=O)[O-])c1 (stereo not given),0.799,-0.144 (inactive),0.241,-0.177,0.633,0.707,-0.107,1.22,0.01,0.828,0.68,1.14,0.4,0.438,0.461,-0.277,-0.428,-0.0245,0.265,1.9 (inactive)
COCCOC(=O)N1C(=O)[C@@]2(c3cc(C#CCCO)ccc31)[C@H](c1ccccc1OCCO)N1[C@H](c3ccccc3)[C@H](c3ccccc3)OC(=O)[C@H]1[C@@H]2C(N)=O,-0.0956,-0.0135 (inactive),-0.0054,-0.118,0.578,1.89,0.128,1.3,0.0193,1.05,1.75,1.24,0.621,0.996,1.02,0.963,-0.0726,0.78,0.246,0.85 (inactive)
O=C(O)[C@H](Cc1ccccc1)n1cc(C2(O)CCCCC2)nn1,0.568,0.217 (inactive),0.0191,-0.147,0.54,1.46,0.0496,1.01,-0.0151,0.463,0.689,0.357,0.736,0.52,0.142,0.278,-0.141,0.676,0.0402,-0.0102 (inactive)
CC(C)=CCCC(C)=CC(O)C1C=CC2C(=O)NC(=O)C2N1Nc1ccccn1 (stereo not given),0.408,0.992 (inactive),0.254,0.0047,0.725,0.39,0.969,1.25,1.43,0.932,1.97,1.08,-0.097,0.868,1.39,1.7,0.966,1.54,0.73,-1.17 (inactive)
NC(=O)N1C(=O)C2C(C1=O)C1C=C(CCCO)C2C(C2CC2)N1Cc1sc2ccccc2c1Cl (stereo not given),0.758,0.121 (inactive),-0.0362,-0.15,0.616,1.19,0.979,1.15,-0.0285,1.11,2.4,0.802,0.284,0.795,0.539,0.983,0.898,0.587,0.661,-2.2 (inactive)
CC1CC/C=C\[C@H]2OC34C=CCN(Cc5ccccc5)C(=O)[C@H]3N(CCCCCCO)C(=O)[C@@H]4C2C(=O)O1 (stereo not given in full),0.434,-0.213 (inactive),-0.383,-0.133,0.895,0.42,0.718,-0.957,-0.993,-1.45,0.607,-0.415,-0.28,-1.31,-0.909,-0.808,0.856,-0.869,-0.51,-1.51 (inactive)
C=CCOC(=O)[C@@H]1[C@H]2C(=O)O[C@H](c3ccccc3)[C@H](c3ccccc3)N2[C@H](c2ccc(OCCOC(=O)[C@H]3C[C@H]4C(=O)N5CCC[C@H]5C(=O)N4[C@H]3c3cccc(OCCO)c3)cc2)[C@@]12C(=O)Nc1ccc(I)cc12,-0.638,1.17 (inactive),-0.0328,-0.0228,0.219,0.942,0.448,1.3,1.02,1.17,1.04,0.994,0.746,0.241,1.4,1.38,-1.32,1.44,0.555,0.0266 (inactive)
